# Reference: PubChem BioAssay (NCATS)
# Where “and” joins values, the source holds several entries; their conditions need not be identical. Equal entries are not always repeated. Results filed as inconclusive are left out. Entries that show only a call come without a potency. Calls of active or inactive are those of the source. Calls come from the whole dose curve; as a rule, active = well fitted curve in the direction sought with a large enough effect; inconclusive = small, poorly fitted or top-dose-only effect, or another doubt; inactive = no such curve, though single readings can be large; an effect the other way counts as inactive or inconclusive.
# How the values were obtained:
# [1] = molecular target: Glutathione peroxidase 1 (Homo sapiens) (UniProt P07203); assay: Primary qHTS Assay for Inhibitors of Recombinant Selenoprotein Glutathione Peroxidase 1 (GPX1) (AID 1845191); details: recombinant GPX1, GR-coupled NADPH fluorescence, 15 min; series mostly up to 48.8 µM; note: nearly all actives have a fitted effect of over 65% in size
# Glutathione peroxidase 1 (Homo sapiens), sequence (P07203 whole entry, looked up): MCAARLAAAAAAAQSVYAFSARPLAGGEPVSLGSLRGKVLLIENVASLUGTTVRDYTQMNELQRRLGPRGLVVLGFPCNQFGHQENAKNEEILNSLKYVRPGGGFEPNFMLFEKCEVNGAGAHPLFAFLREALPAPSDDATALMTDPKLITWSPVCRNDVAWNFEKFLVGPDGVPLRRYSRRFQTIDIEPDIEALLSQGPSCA
# Procedure, shortened: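 GPX1 10 nM, GR 100 nM, GSH 1 mM, NADPH 0.5 mM, CHP 0.5 mM (final). 30-min cpd preincubation, RT. Ex340/Em450 read t=0, t=15 min.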
# [2] = molecular target: Phospholipid hydroperoxide glutathione peroxidase GPX4 (Homo sapiens) (UniProt P36969); assay: Primary qHTS Assay for Inhibitors of Recombinant Selenoprotein Glutathione Peroxidase 4 (GPX4) (AID 1845192); details: recombinant GPX4, GR-coupled NADPH fluorescence, 15 min; series mostly up to 50 µM; note: nearly all actives have a fitted effect of over 65% in size
# Phospholipid hydroperoxide glutathione peroxidase GPX4 (Homo sapiens), sequence (P36969 whole entry, looked up): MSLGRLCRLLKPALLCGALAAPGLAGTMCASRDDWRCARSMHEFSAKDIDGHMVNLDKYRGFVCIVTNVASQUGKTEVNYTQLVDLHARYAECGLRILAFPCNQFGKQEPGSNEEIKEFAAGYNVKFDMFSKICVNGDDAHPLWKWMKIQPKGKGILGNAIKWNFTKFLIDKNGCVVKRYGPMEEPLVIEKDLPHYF
# Procedure, shortened: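 qHTS, GR-coupled: GPX4 200 nM + cpd 30 min RT → GSH 1 mM, NADPH 0.5 mM, GR 100 nM → CHP 0.5 mM start; fluor 340/450 at t0 and t15 min; no-enzyme wells as control.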
# [3] = Quantitative High-Throughput drug screen in 47 multiple myeloma cell lines against the NCATS MIPE library collection: FR4_PLB cell viability assay (AID 1918924; note: nearly all actives have a fitted effect of over 35% in size); details: FR4_PLB myeloma cells viability, CellTiter-Glo ATP, 48 h; series mostly up to 45.8 µM
# Procedure, shortened: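 Relative luminescence from CellTiter-Glo served as the viability signal, referenced to DMSO-treated (100%) and cell-free medium (0%) controls. Treatment lasted 48 hours at 37C with 500 cells per well.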
# [4] = Quantitative High-Throughput drug screen in 47 multiple myeloma cell lines against the NCATS MIPE library collection: Delta47_JCRB cell viability assay (AID 1918925; note: nearly all actives have a fitted effect of over 45% in size); details: Delta47 myeloma viability, CellTiter-Glo ATP, 48 h; series mostly up to 45.8 µM
# Procedure, shortened: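 Myeloma cell lines, 500 cells per well, exposed to MIPE 4.0 library compounds for 48 h at 37C, 5% CO2. Viability from ATP by CellTiter-Glo luminescence; normalised to DMSO (100%) and media-only (0%) wells.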
# Potency is the fitted concentration of half-maximal effect.
SMILES,Potency [1],Potency [2],Potency [3],Potency [4],outcome [1],outcome [2]
CNC1CCCN(c2c(F)cc3c(=O)c(C(=O)O)cn(C4CC4)c3c2OC)C1 (configuration not stated),inactive,inactive,inactive,–,–,–
CC(=O)CC(c1ccccc1)c1c(O)c2ccccc2oc1=O (configuration not stated),inactive,inactive,inactive,–,–,–
CN(C)c1ccc(C(=C2C=CC(=[N+](C)C)C=C2)c2ccc(N(C)C)cc2)cc1,inactive,inactive,0.132 µM (active),0.0105 µM (active),–,–
CC(C)OC(=O)OCOP(=O)(CO[C@H](C)Cn1cnc2c(N)ncnc21)OCOC(=O)OC(C)C,inactive,inactive,inactive,–,–,–
Cc1nnc(NS(=O)(=O)c2ccc(N)cc2)s1,inactive,inactive,inactive,–,–,–
NCCCC(O)(P(=O)(O)O)P(=O)(O)O,inactive,inactive,inactive,inactive,–,–
CN(CCOc1ccc(CC2SC(=O)NC2=O)cc1)c1ccccn1 (configuration not stated),inactive,inactive,inactive,inactive,–,–
Cn1nnc2c(C(N)=O)ncn2c1=O,inactive,inactive,inactive,–,–,–
NC(=O)c1cccc(N)c1,inactive,inactive,inactive,inactive,–,–
CO[C@@]12[C@H](COC(N)=O)C3=C(C(=O)C(C)=C(N)C3=O)N1C[C@@H]1N[C@@H]12,inactive,inactive,26.4 µM (active),23.5 µM (active),–,–
O=C(O)c1cn(C2CC2)c2cc(N3CCNCC3)c(F)cc2c1=O,–,inactive,inactive,–,inactive [at 9.52 µM],–
C[C@@H](NCCCc1cccc(C(F)(F)F)c1)c1cccc2ccccc12,inactive,inactive,inactive,inactive,–,–
O=C(O)c1ccc(-n2nc(-c3ccccc3O)nc2-c2ccccc2O)cc1,inactive,inactive,23.5 µM (active),–,–,–
COc1cc(NS(=O)(=O)c2ccc(N)cc2)nc(OC)n1,inactive,inactive,inactive,inactive,–,–
COc1cc([C@@H]2c3cc4c(cc3[C@H](O)[C@H]3COC(=O)[C@H]23)OCO4)cc(OC)c1OC,inactive,inactive,inactive,inactive,–,–
COc1cccc(N(C)C(=S)Oc2ccc3c(c2)CCCC3)n1,inactive,inactive,inactive,inactive,–,–
COc1ccc(-c2ccc3cc(C(=O)O)ccc3c2)cc1C12CC3CC(CC(C3)C1)C2,inactive,inactive,inactive,inactive,–,–
CCOCC(O)COc1ccc(NC(=O)CC[S+](C)C)cc1 (configuration not stated),inactive,inactive,inactive,inactive,–,–
NC(=O)c1cccnc1,inactive,inactive,inactive,–,–,–
CC(=O)[C@H]1CC[C@H]2[C@@H]3CC=C4C[C@@H](O)CC[C@]4(C)[C@H]3CC[C@]12C,inactive,inactive,inactive,inactive,–,–
C[C@@H]1C[C@H]2[C@@H]3CCC4=CC(=O)C=C[C@]4(C)[C@@]3(Cl)[C@@H](O)C[C@]2(C)[C@@]1(OC(=O)c1ccco1)C(=O)CCl,inactive,inactive,26.4 µM (active),2.96 µM (active),–,–
Nc1nc(=S)c2[nH]cnc2[nH]1,inactive,inactive,1.66 µM (active),2.96 µM (active),–,–
CCN[C@H]1C[C@H](C)S(=O)(=O)c2sc(S(N)(=O)=O)cc21,inactive,inactive,inactive,inactive,–,–
CC(=O)Oc1ccccc1C(=O)Nc1ncc([N+](=O)[O-])s1,inactive,inactive,19.1 µM (active),30.3 µM (active),–,–

SMILES,Potency [1],Potency [2],Potency [3],Potency [4],outcome [1],outcome [2]
COC(c1ccccc1)(c1ccccc1)[C@H](Oc1nc(C)cc(C)n1)C(=O)O,inactive,inactive,inactive,inactive,–,–
COc1ncnc(NS(=O)(=O)c2ccc(N)cc2)c1OC,inactive,inactive,inactive,inactive,–,–
S=P(N1CC1)(N1CC1)N1CC1,inactive,–,inactive,–,–,inactive [at 0.409 µM]
COc1ccc2c(c1)c(CC(=O)OCC(=O)O)c(C)n2C(=O)c1ccc(Cl)cc1,inactive,inactive,inactive,–,–,–
Cc1cccc(N(C)C(=S)Oc2ccc3ccccc3c2)c1,inactive,inactive,inactive,inactive,–,–
C[C@@H](CN1CC(=O)NC(=O)C1)N1CC(=O)NC(=O)C1,inactive,inactive,inactive,–,–,–
CNS(=O)(=O)Cc1ccc2[nH]cc(CCN(C)C)c2c1,inactive,inactive,inactive,–,–,–
CCCN[C@H]1CCc2nc(N)sc2C1,inactive,inactive,inactive,inactive,–,–
N[C@@H](Cc1ccc(O)c(O)c1)C(=O)O,inactive,inactive,inactive,–,–,–
CN(C)CCc1c[nH]c2ccc(CS(=O)(=O)N3CCCC3)cc12,inactive,inactive,inactive,inactive,–,–
O=C(O)CSCC(=O)NC1CCSC1=O (configuration not stated),inactive,inactive,inactive,inactive,–,–
CCN(CC)CCn1c(=O)c(Cc2ccc(OC)cc2)nc2ccccc21,inactive,inactive,inactive,–,–,–
O=C(O)c1cc(=O)[nH]c(=O)[nH]1,inactive,inactive,inactive,inactive,–,–
Nc1nc(N)nc(-c2cc(Cl)ccc2Cl)n1,inactive,inactive,inactive,inactive,–,–
CCOC(=O)[C@H](CCc1ccccc1)N[C@H]1CS[C@H](c2cccs2)CN(CC(=O)O)C1=O,inactive,inactive,–,2.96 µM (active),–,–
COCCCOc1cc(C[C@@H](C[C@H](N)[C@@H](O)C[C@H](C(=O)NCC(C)(C)C(N)=O)C(C)C)C(C)C)ccc1OC,–,inactive,–,–,–,–
CCOc1cc(N)c(Cl)cc1C(=O)NCC1CN(Cc2ccc(F)cc2)CCO1 (configuration not stated),inactive,inactive,–,inactive,–,–
CC(C)C[C@H](NC(=O)[C@H](CCc1ccccc1)NC(=O)CN1CCOCC1)C(=O)N[C@@H](Cc1ccccc1)C(=O)N[C@@H](CC(C)C)C(=O)[C@@]1(C)CO1,inactive,inactive,0.0083 µM (active),0.001 µM (active),–,–
COc1cc(NCc2ccc3nc(N)nc(N)c3c2C)cc(OC)c1OC,inactive,inactive,16.6 µM (active),18.7 µM (active),–,–
CC[C@H](NC(C)C)[C@H](O)c1ccc(O)c2[nH]c(=O)ccc12,inactive,inactive,inactive,inactive,–,–
CCn1cc(C(=O)O)c(=O)c2cc(F)c(N3CCNCC3)nc21,inactive,inactive,–,inactive,–,–
CCCCS(=N)(=O)CCC(N)C(=O)O (configuration not stated),inactive,inactive,inactive,inactive,–,–
O=C(N[C@H](CO)[C@H](O)c1ccc([N+](=O)[O-])cc1)C(Cl)Cl,inactive,inactive,–,inactive,–,–
O=c1oc2c(O)c(O)cc3c(=O)oc4c(O)c(O)cc1c4c23,inactive,inactive,inactive,inactive,–,–

SMILES,Potency [1],Potency [2],Potency [3],Potency [4],outcome [1],outcome [2]
CCN1CCCC1CNC(=O)c1cc(S(N)(=O)=O)ccc1OC (configuration not stated),inactive,inactive,inactive,inactive,–,–
Cc1oc(=O)oc1CN1CCN(c2cc3c(cc2F)c(=O)c(C(=O)O)c2n3C(C)S2)CC1 (configuration not stated),inactive,inactive,–,inactive,–,–
CC(C)NCC(O)c1ccc(NS(C)(=O)=O)cc1 (configuration not stated),inactive,inactive,inactive,inactive,–,–
C[C@@H]1CN(c2c(F)c(N)c3c(=O)c(C(=O)O)cn(C4CC4)c3c2F)C[C@H](C)N1,–,inactive,–,–,–,–
Cc1ncc([N+](=O)[O-])n1CCO,inactive,inactive,–,inactive,–,–
CCc1c2c(nc3ccc(OC(=O)N4CCC(N5CCCCC5)CC4)cc13)-c1cc3c(c(=O)n1C2)COC(=O)[C@]3(O)CC,20.2 µM (active) and 2.05 µM (active),12.6 µM (active),0.935 µM (active),1.32 µM (active),–,–
CCc1cc(C(N)=S)ccn1,–,inactive,–,–,–,–
CN1CCN(c2c(F)cc3c(=O)c(C(=O)O)cn(CCF)c3c2F)CC1,inactive,inactive,inactive,inactive,–,–
O[C@@H](CNC[C@H](O)[C@H]1CCc2cc(F)ccc2O1)[C@@H]1CCc2cc(F)ccc2O1,inactive,inactive,–,18.7 µM (active),–,–
CCOC(=O)c1ccc(OC(=O)CCCCCN=C(N)N)cc1,inactive,inactive,inactive,inactive,–,–
CCN(C)C(=O)Oc1cccc([C@H](C)N(C)C)c1,inactive,inactive,inactive,inactive,–,–
CCC(=O)O[C@]1(C(=O)SCF)[C@H](C)C[C@H]2[C@@H]3C[C@H](F)C4=CC(=O)C=C[C@]4(C)[C@@]3(F)[C@@H](O)C[C@@]21C,inactive,inactive,inactive,inactive,–,–
C#CCN[C@@H]1CCc2ccccc21,inactive,inactive,inactive,inactive,–,–
CC(C)(Sc1cc(C(C)(C)C)c(O)c(C(C)(C)C)c1)Sc1cc(C(C)(C)C)c(O)c(C(C)(C)C)c1,inactive,inactive,inactive,5.26 µM (active),–,–
CC(C)OC(=O)C(C(=O)OC(C)C)=C1SC=CS1,inactive,inactive,inactive,inactive,–,–
COc1nc(N)nc2c1ncn2[C@@H]1O[C@H](CO)[C@@H](O)[C@@H]1O,inactive,inactive,inactive,inactive,–,–
CCN(CC)CC#CCOC(=O)C(O)(c1ccccc1)C1CCCCC1 (configuration not stated),inactive,inactive,inactive,inactive,–,–
CC1CC2C3CCC4=CC(=O)C=C[C@]4(C)[C@@]3(F)[C@@H](O)C[C@]2(C)[C@@]1(O)C(=O)CO (some centres not stated),–,inactive,–,–,–,–
OCc1ccc(-c2nn(Cc3ccccc3)c3ccccc23)o1,inactive,inactive,inactive,20.9 µM (active),–,–
NC(=O)c1ccc2[nH]ccc2c1,inactive,inactive,–,inactive,–,–
Nc1nc(N)c2nc(CNc3ccc(C(=O)NC(CCC(=O)O)C(=O)O)cc3)cnc2n1 (configuration not stated),inactive,inactive,–,inactive,–,–
CCn1cc(C(=O)O)c(=O)c2cc(F)c(N3CCNCC3)cc21,inactive,–,inactive,inactive,–,–
COc1ccccc1OCC(O)COC(N)=O (configuration not stated),inactive,inactive,inactive,inactive,–,–
CCCc1nc(C)c2c(=O)[nH]c(-c3cc(S(=O)(=O)N4CCN(CC)CC4)ccc3OCC)nn12,inactive,inactive,8.33 µM (active),5.9 µM (active),–,–
